{
  "source": "PubChem BioAssay (NCATS)",
  "note": "Results filed as inconclusive are left out. Calls of active or inactive are those of the source. The call rests on the fitted dose curve; in most records, active means well fitted inhibition curve with a large enough effect; inconclusive means small, poorly fitted or top-dose-only effect; inactive means no such curve, though single readings can be large or run the other way. On the % scale 0 is the no-effect control and ±100 the full control effect; potency means the concentration at half of the fitted maximal effect.",
  "data": [
    {"target": "Retinaldehyde dehydrogenase 3 (Homo sapiens) (UniProt P47895)", "assay": "qHTS for Inhibitors of the Aldehyde Dehydrogenase Family (ALDH1A3) Validation screen (AID 2061312); further: nearly all actives have a fitted effect of over 45% in size", "details": "ALDH1A3 enzyme inhibition qHTS validation, fluorescence; series mostly up to 84.7 µM; activity change, negative = inhibition: at the top concentration", "values": [
      {"smiles": "CCN(CCO)CCCC(C)Nc1ccnc2cc(Cl)ccc12", "note": "(stereo not given)", "activity change, negative = inhibition": "6.92% [at 9.14 µM] (inactive)"},
      {"smiles": "CCCCc1oc2ccc(NS(C)(=O)=O)cc2c1C(=O)c1ccc(OCCCN(CCCC)CCCC)cc1", "activity change, negative = inhibition": "-8.44% (inactive)"},
      {"smiles": "Cn1cncc1C(N)(c1ccc(Cl)cc1)c1ccc2c(c1)c(-c1cccc(Cl)c1)cc(=O)n2C", "note": "(stereo not given)", "activity change, negative = inhibition": "47.8% (inactive)"},
      {"smiles": "CC(C)(C)c1cc(C(=O)O)c(NC(=O)Nc2ccc3[nH]ncc3c2)s1", "activity change, negative = inhibition": "34.7% (inactive)"},
      {"smiles": "O=C(c1cc(Cc2n[nH]c(=O)c3ccccc23)ccc1F)N1CCN(C(=O)C2CC2)CC1", "activity change, negative = inhibition": "66.4% (inactive)"},
      {"smiles": "CCC(CC)C(c1ccc(Nc2nc3ccccc3s2)cc1)n1cncn1", "note": "(stereo not given)", "activity change, negative = inhibition": "4.53% (inactive)"},
      {"smiles": "Cc1cc(C(=O)N2CCN(c3cccc(Cl)c3)CC2)n(-c2ccccc2)n1", "activity change, negative = inhibition": "122% (inactive)"},
      {"smiles": "COc1ccc(CCC(=O)Nc2nc3ccc(Cl)cc3s2)cc1OC", "activity change, negative = inhibition": "3.38% (inactive)"},
      {"smiles": "CNC(=O)c1cccc(-c2ccc3c(N4CCOC[C@@H]4C)nc(N4CCOC[C@@H]4C)nc3n2)c1", "activity change, negative = inhibition": "32.6% (inactive)"},
      {"smiles": "Clc1cccc(-n2nnnc2NCc2ccccc2Oc2ccccn2)c1Cl", "activity change, negative = inhibition": "-32.6% (inactive)"},
      {"smiles": "O=C(C(c1ccccc1)c1ccccc1)N1CCN(CC(O)COc2cccc3ncccc23)CC1", "note": "(stereo not given)", "activity change, negative = inhibition": "26.7% (inactive)"},
      {"smiles": "OC[C@H]1O[C@@H](Oc2cc(O)cc(/C=C/c3ccc(O)cc3)c2)[C@H](O)[C@@H](O)[C@@H]1O", "activity change, negative = inhibition": "-11.3% (inactive)"},
      {"smiles": "C[C@H]1CN(C[C@H](Cc2ccccc2)C(=O)NCC(=O)O)CC[C@@]1(C)c1cccc(O)c1", "activity change, negative = inhibition": "32.1% (inactive)"},
      {"smiles": "CC(C)(C)NC(=O)Nc1cccc(Nc2ncc(F)c(NC(C)(C)CO)n2)c1", "activity change, negative = inhibition": "15.5% (inactive)"},
      {"smiles": "O=C(NCC(=O)N1CC[C@H](NC2CCC(O)(c3ccc(-c4ncccn4)cn3)CC2)C1)c1cccc(C(F)(F)F)c1", "note": "(stereo not given in full)", "activity change, negative = inhibition": "134% (inactive)"},
      {"smiles": "C[C@]12CC[C@H](O)CC1=CCC1C2CC[C@]2(C)C(n3cnc4ccccc43)=CCC12", "note": "(stereo not given in full)", "activity change, negative = inhibition": "0.554% (inactive)"},
      {"smiles": "NS(=O)(=O)OC[C@@H]1C[C@@H](n2ccc3c(N[C@H]4CCc5ccccc54)ncnc32)C[C@@H]1O", "activity change, negative = inhibition": "32.6% (inactive)"},
      {"smiles": "NCC(=O)Nc1ccc(-n2nc(C(F)(F)F)cc2-c2ccc3c(ccc4ccccc43)c2)cc1", "activity change, negative = inhibition": "139% (inactive)"},
      {"smiles": "Cc1cc(-c2ncc(CC(=O)Nc3ccc(-c4cnccn4)cn3)cc2C)ccn1", "activity change, negative = inhibition": "-21.7% (inactive)"},
      {"smiles": "COc1ccc2cc(OCC3(C(=O)O)CN(C(=O)c4ccc(F)cc4)C3)ccc2c1", "activity change, negative = inhibition": "42.3% (inactive)"},
      {"smiles": "COc1ccc(N(C)c2nc(C)nc3ccccc23)cc1", "activity change, negative = inhibition": "-18% (inactive)"},
      {"smiles": "NC(=O)c1cccc2cn(-c3ccc([C@@H]4CCCNC4)cc3)nc12", "activity change, negative = inhibition": "118% (inactive)"},
      {"smiles": "COc1ccc2c(OCc3nnc4ccc(-c5ccccc5)nn34)ccnc2c1", "activity change, negative = inhibition": "13.1% (inactive)"},
      {"smiles": "Cc1cc(OCc2nnc(SC3CCCC3)n2-c2cccnc2)ccc1-c1ccc(S(C)(=O)=O)cc1", "activity change, negative = inhibition": "1.53% (inactive)"},
      {"smiles": "CNC(=O)c1ccc(-c2cnc3ncc(Cc4ccc5ncccc5c4)n3n2)cc1F", "activity change, negative = inhibition": "3.37% (inactive)"},
      {"smiles": "COCCOc1ccc(N2CCN(CCn3ncc4c3nc(N)n3nc(-c5ccco5)nc43)CC2)cc1", "activity change, negative = inhibition": "15% (inactive)"},
      {"smiles": "COC(=O)N(C)c1c(N)nc(-c2nn(Cc3ccccc3F)c3ncccc23)nc1N", "activity change, negative = inhibition": "60.1% (inactive)"},
      {"smiles": "Cn1c(CNc2ccc(C(=N)N)cc2)nc2cc(C(=O)N(CCC(=O)O)c3ccccn3)ccc21", "activity change, negative = inhibition": "23.7% (inactive)"},
      {"smiles": "CN1CC[C@@H](NC(=O)Nc2ccc(C#N)cc2)C[C@@H]1c1nc2ccccc2[nH]1", "Potency": "3.98 µM (active)"},
      {"smiles": "COc1cccc(Nc2c(C(N)=O)cnc3c(C)cc(S(=O)(=O)c4cccc(C(=O)N(C)C)c4)cc23)c1", "activity change, negative = inhibition": "16.8% (inactive)"},
      {"smiles": "CC(C)(N)C(=O)N[C@H](COCc1ccccc1)C(=O)N1CCC2(CC1)CN(S(C)(=O)=O)c1ccccc12", "activity change, negative = inhibition": "41.7% (inactive)"},
      {"smiles": "COc1ccc(-n2c(SCCCN3C(=O)c4cccc5cccc(c45)C3=O)nnc2-c2ccncc2)cc1", "activity change, negative = inhibition": "-21% (inactive)"},
      {"smiles": "COc1cccc2c(NCc3ccccc3)nc(-n3c(N)nc4ccccc43)nc12", "activity change, negative = inhibition": "22.8% (inactive)"},
      {"smiles": "COC(=O)Nc1nc2ccc(C(=O)c3ccc(F)cc3)cc2[nH]1", "activity change, negative = inhibition": "-15.9% (inactive)"},
      {"smiles": "COc1cc2c(cc1OC)CN(CCc1ccc(NC(=O)c3cccc4c(=O)c5cccc(OC)c5[nH]c34)cc1)CC2", "activity change, negative = inhibition": "69.6% (inactive)"},
      {"smiles": "Cc1cccc(-c2nn3c(c2-c2ccnc4ccc(C(N)=O)cc24)CCC3)n1", "activity change, negative = inhibition": "-7.05% (inactive)"},
      {"smiles": "COc1ccc(-n2nc(C(N)=O)c3c2C(=O)N(c2ccc(N4CCCCC4=O)cc2)CC3)cc1", "activity change, negative = inhibition": "41.8% (inactive)"},
      {"smiles": "CC(C)OC(=O)C1=CN(C(=O)c2ccc(F)c(F)c2)CC(C)(C)c2c1[nH]c1ccccc21", "activity change, negative = inhibition": "29.9% (inactive)"},
      {"smiles": "CCCCNc1ncc(-c2ccc(CN3CCOCC3)cn2)c(NC2CCC(O)CC2)n1", "note": "(stereo not given)", "activity change, negative = inhibition": "10.9% [at 42.4 µM] (inactive)"},
      {"smiles": "Cc1nnc(C(C)C)n1C1CC2CCC(C1)N2CC[C@H](NC(=O)C1CCC(F)(F)CC1)c1ccccc1", "note": "(stereo not given in full)", "activity change, negative = inhibition": "74.4% (inactive)"}
    ]}
  ]
}
